The record followed here is PubChem BioAssay (Tox21).

Molecules are shown by their SMILES. Records with an inconclusive call do not appear. Calls of active or inactive are those of the source. Unless noted, the call rests on the fitted dose curve; in most records, active means well fitted curve in the direction sought with a large enough effect in the repeat runs; inconclusive means weak or mixed curves; inactive means no such curve, though single readings can be large; an effect the other way counts as inactive or inconclusive.

Test [1] in a line: qHTS assay for small molecule agonists of the p53 signaling pathway (AID 651631; calls by dose curve; further: nearly all actives have a fitted effect of over 15% in size). The method, boiled down: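 Agonist mode screen using a stably integrated beta-lactamase gene under p53 response elements in HCT-116 cells. Compound exposure lasts 16 h at 37 °C; fluorescence intensity is measured following 2 h FRET substrate loading.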
Test [2] is described as follows: qHTS assay for small molecules that induce genotoxicity in human embryonic kidney cells expressing luciferase-tagged ATAD5 (AID 651632). Further: nearly all actives have a fitted effect of over 15% in size. The method, boiled down:
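Increased luciferase signal from ATAD5-tagged reporter cells indicates DNA-damage-driven ATAD5 induction. HEK293T cells are treated for 16 hr at 37C before detection with Amplite.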

Test [3] in a line: qHTS assay for small molecule agonists of the p53 signaling pathway - cell viability (AID 651633; calls by dose curve;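 further: p53RE-bla HCT reporter cells with a stable beta-lactamase p53 reporter; nearly all actives have a fitted effect of over 30% in size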). In outline: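 p53RE-bla cells, seeded at 4,000 per well and rested 5 h at 37 C/5% CO2, received compounds in DMSO for 16 h at 37 C. CellTiter-Glo was then added, and luminescence was read after 30 min at room temperature to gauge cytotoxicity.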
(In general: Quantitative high-throughput screening tests each substance at several concentrations.)

The nature of test [4]: qHTS assay for small molecules that induce genotoxicity in human embryonic kidney cells expressing luciferase-tagged ATAD5 - cell viability (AID 651634; calls by dose curve; further: nearly all actives have a fitted effect of over 25% in size). In outline:
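Cytotoxicity counterscreen in HEK293T cells bearing an ATAD5-luciferase reporter: live-cell protease activity measured by CellTiter-Fluor fluorescence after 15.5 hr compound exposure.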

The nature of test [5]: qHTS assay for small molecule disruptors of the mitochondrial membrane potential (AID 720635). Further: potency means the concentration at half of the fitted maximal effect. In outline: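 HepG2 cells (2,000/well) attached overnight at 37C, then took compound for 1 hr at 37C, 5% CO2. Mito-MPS dye was added for 30 min; fluorescence was read at 490/535 nm (monomers) and 540/590 nm (aggregates).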
Test [6] can be described thus: qHTS assay to test for compound auto fluorescence at 535 nm (green) in HepG2 cells (AID 720675).
A short description of test [7]: qHTS assay to test for compound auto fluorescence at 460 nm (blue) in HEK293 cells (AID 720678). In outline:
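Intrinsic compound fluorescence is recorded in live HEK293 cultures after overnight incubation at 37C, 5% CO2, using excitation 405 nm and emission 460 nm. Values are referenced to triamterene.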

A short description of test [8]: qHTS assay to test for compound auto fluorescence at 590 nm (red) in HEK293 cells (AID 720679). In outline:
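Red autofluorescence, HEK293 cells: 2,000 cells/well; attach 4-5 hr 37C; add 23 nL cpd or DMSO; incubate o/n 37C 5% CO2; read Ex540/Em590; Rose Bengal sodium reference.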

Test [9] can be described thus: qHTS assay to test for compound auto fluorescence at 535 nm (green) in HEK293 cells (AID 720680).
A short description of test [10]: qHTS assay to test for compound auto fluorescence at 460 nm (blue) in HEK293 cell free culture (AID 720681). In outline:
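Test compounds were pinned into cell-free culture medium (DMEM with 10% FBS) and fluorescence was read directly at Ex/Em 405/460 nm. Signals were expressed as fluorescence equivalents of triamterene, with DMSO vehicle as control.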

Test [11] is described as follows: qHTS assay to test for compound auto fluorescence at 535 nm (green) in HEK293 cell free culture (AID 720682). The method, boiled down:
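No cells present: wells hold DMEM supplemented with 10% FBS, into which compound or vehicle is pinned. Green emission is then recorded (485 nm excitation, 535 nm emission) and scaled to fluorescein.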

Test [12] can be described thus: qHTS assay to test for compound auto fluorescence at 590 nm (red) in HEK293 cell free culture (AID 720683). In outline: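 Tox21 10K library compounds were pinned into cell-free DMEM with 10% FBS and fluorescence was read at excitation 540 nm. Activity is expressed as Rose Bengal sodium equivalency.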
Test [13] can be described thus: qHTS assay to test for compound auto fluorescence at 590 nm (red) in HepG2 cell free culture (AID 720684). In outline:
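Red fluorescence (540 nm excitation, 590 nm emission) was measured after compound transfer into cell-free MEM supplemented with 10% FBS. Values are equivalencies against Rose Bengal sodium.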

Test [14] is described as follows: qHTS assay to test for compound auto fluorescence at 460 nm (blue) in HepG2 cell free culture (AID 720685). The method, boiled down:
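Compound (23 nL) or DMSO pinned into cell-free MEM with 10% FBS; blue fluorescence read at 405/460 nm excitation/emission, expressed as auto-fluorescence equivalency to triamterene.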

Test [15] is described as follows: qHTS assay to test for compound auto fluorescence at 535 nm (green) in HepG2 cell free culture (AID 720686).
A short description of test [16]: qHTS assay to test for compound auto fluorescence at 460 nm (blue) in HepG2 cells (AID 720687). In outline:
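Cells (2,000/well in MEM with 10% FBS) attached overnight at 37 C, then were exposed to compound or DMSO for 1 hr at 37 C, 5% CO2. Fluorescence read at Ex/Em 405/460 nm, expressed as triamterene-equivalent signal.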

Test [17] deals with Glucocorticoid receptor (Homo sapiens) (UniProt P04150). Kind of test: qHTS assay to identify small molecule agonists of the glucocorticoid receptor (GR) signaling pathway (AID 720691; active means well fitted activation curve with a large enough effect in the signal ratio in the repeat runs, not every such curve was filed as active; the % refers to the signal ratio). Particulars: GR-bla HeLa, beta-lactamase reporter ratio, 18 h; activation: at 62.4 µM (top of the series). The method, boiled down: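 Agonist mode in a HeLa line carrying a GRE-controlled beta-lactamase reporter. Compounds act for 18 h at 37 C before a 2 h room-temperature FRET substrate step and fluorescence reading.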
Glucocorticoid receptor (Homo sapiens), sequence (P04150 whole entry, looked up): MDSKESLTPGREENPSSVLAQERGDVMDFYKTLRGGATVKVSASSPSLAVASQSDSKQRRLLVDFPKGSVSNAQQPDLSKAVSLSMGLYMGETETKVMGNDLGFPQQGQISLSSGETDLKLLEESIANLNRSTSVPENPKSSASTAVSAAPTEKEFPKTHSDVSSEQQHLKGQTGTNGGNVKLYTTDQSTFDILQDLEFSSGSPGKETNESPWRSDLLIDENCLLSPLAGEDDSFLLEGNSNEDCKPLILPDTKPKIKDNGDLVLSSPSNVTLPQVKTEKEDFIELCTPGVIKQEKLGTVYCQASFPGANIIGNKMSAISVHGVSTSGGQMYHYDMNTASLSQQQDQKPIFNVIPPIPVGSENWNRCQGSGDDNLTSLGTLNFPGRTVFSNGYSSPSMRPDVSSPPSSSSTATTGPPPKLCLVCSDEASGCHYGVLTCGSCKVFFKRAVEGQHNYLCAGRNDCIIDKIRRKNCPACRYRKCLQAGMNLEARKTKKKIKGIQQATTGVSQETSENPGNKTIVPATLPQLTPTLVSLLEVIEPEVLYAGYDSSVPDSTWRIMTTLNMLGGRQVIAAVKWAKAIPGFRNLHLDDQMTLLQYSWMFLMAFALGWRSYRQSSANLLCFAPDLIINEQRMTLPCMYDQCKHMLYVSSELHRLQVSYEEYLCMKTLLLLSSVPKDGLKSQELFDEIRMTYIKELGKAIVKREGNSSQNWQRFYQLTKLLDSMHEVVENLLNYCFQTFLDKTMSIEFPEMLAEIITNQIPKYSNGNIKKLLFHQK

Test [18] can be described thus: qHTS assay to test for compound auto fluorescence at 590 nm (red) in HepG2 cells (AID 720674). The method, boiled down: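 Rose Bengal sodium served as the red fluorophore standard. HepG2 monolayers (overnight attachment, MEM with 10% FBS) were exposed to test compounds for 1 hr at 37 C and read at Ex 540/Em 590 nm.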
Test [19] deals with Glucocorticoid receptor (Homo sapiens) (UniProt P04150). Kind of test: qHTS assay to identify small molecule antagonists of the glucocorticoid receptor (GR) signaling pathway (AID 720692; active means well fitted inhibition curve with a large enough effect in the signal ratio in the repeat runs, not every such curve was filed as active; the % refers to the signal ratio). The method, boiled down:
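Cells plated, rested 4 h at 37 C/5% CO2; compounds in DMSO pin-transferred; dexamethasone added to 5 nM final; 18 h at 37 C; B/G FRET substrate added, 2 h room temperature; fluorescence measured.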

Test [20] can be described thus: qHTS assay for small molecule disruptors of the mitochondrial membrane potential - cell viability (AID 720634; calls by dose curve;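 further: human HepG2 liver cancer cells; nearly all actives have a fitted effect of over 20% in size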). In outline:
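After overnight attachment at 37 C, HepG2 cells received compound or DMSO vehicle for 1 hr. Viability is then taken from ATP-driven luminescence following a 30 min room-temperature CellTiter-Glo step.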

As to `C=C(C)C(=O)OCCC[Si](Cl)(Cl)Cl`, the Potency entry in test [1], in test [2], in [3], in test [4], in test [6] and in [7] was “inactive” throughout. Further, the Potency result in [8], in test [9], in test [10], in test [11], in test [12] and in test [13] was “inactive” in each case. Also, the Potency entry in test [14], in test [15], in [16] and in test [17] was “inactive” throughout. In addition, the Potency in test [5] is 61.7 µM (active).
For `O=C1OC(OC(=O)c2cccnc2Nc2cccc(C(F)(F)F)c2)c2ccccc21` (stereo not given), the Potency entry in [1], in test [2], in [3], in [4], in test [18] and in test [6] was “inactive” throughout. The Potency entry in [7], in [9], in [10], in [11], in [12] and in test [13] was “inactive” throughout. Moreover, the Potency entry in test [14], in test [15], in test [16], in test [17] and in test [19] was “inactive” each time. Moreover, the Potency in [5] was 24.8 µM (active).
In the case of `C(=C/c1ccccc1)/c1ccccc1`, the Potency entry in [1], in [2], in test [3], in test [4], in test [20] and in test [18] was “inactive” throughout. For the same compound, the Potency result in test [6], in test [7], in test [8], in test [9], in [10] and in test [11] was “inactive” in each case. In addition, the Potency result in test [12], in test [13], in [14], in test [15] and in test [16] was “inactive” throughout.
For the compound `NC(=O)c1ccccc1N`, the Potency entry in [1], in [2], in test [3], in test [4], in test [20] and in [5] was “inactive” each time. Moreover, the Potency entry in [6], in test [7], in test [8], in test [9], in [10] and in test [11] was “inactive” throughout. Also, the Potency result in [12], in test [13], in test [14], in [15] and in test [16] was “inactive” in each case.
Turning to `CCCCCCCCCC(=O)N(C)C`, the Potency result in test [1], in test [2], in test [3], in test [4], in [20] and in test [18] was “inactive” each time. For the same compound, the Potency entry in test [6], in test [7], in test [8], in test [9], in test [10] and in test [11] was “inactive” in each case. Moreover, the Potency result in test [12], in [13], in [14], in [15], in test [16] and in [17] was “inactive” in each case. Besides, the Potency result in test [19] is “inactive”.
For `ClC/C=C\CCl`, the Potency result in test [1], in [2], in test [3], in [4], in test [20] and in test [5] was “inactive” each time. Further, the Potency entry in test [18], in [6], in [7], in test [8], in [9] and in [10] was “inactive” each time. For the same compound, the Potency entry in test [11], in test [12], in [13], in test [14], in test [15] and in test [16] was “inactive” in each case.
With `O=C(c1ccccc1)c1cc(Cl)ccc1O`, the Potency entry in [1], in test [2], in [4], in [20], in test [18] and in test [6] was “inactive” throughout. Further, the Potency result in [7], in test [8], in test [9], in test [10], in test [11] and in test [12] was “inactive” each time. Moreover, the Potency result in test [13], in test [14], in test [15], in test [16], in test [17] and in test [19] was “inactive” throughout. For the same compound, the Potency in [5] was 25.9 µM (active).
